pKd: −log10 of the molar value. Where only a bound is given, the exact number is not on record here.
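Note: kd values determined as follow-up on hits from a single-replicate KINOMEscan panel screen.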

The test system of one assay is CHEK2.
On to `COc1ccc(Nc2nccc(NCCNC(=O)Nc3cc(C)ccc3C)n2)cc1` [GSK1379899], for which the pKd is < 5.00. In turn, `CC(C)c1cc(-c2ccc3c(N)n[nH]c3c2)nc(N)n1` [GSK2250882] showed a pKd of 6.49.

For the compound `CNc1cc(-c2ccc3c(N)n[nH]c3c2)nc(N)n1` [GSK2224810], the pKd is 5.70.

The test system of the next assay is CIT.
With `COc1cccc(NC(=O)Nc2ccc(C)c(-c3ccc(C(=O)Nc4ccncc4)cc3)c2)c1` [GSK1398474], the pKd is 6.55. On the same count and under the same terms, the same measure for `CC[C@@H]1CO[C@H](C(=O)Nc2ccccc2)CN1c1cc(-c2ccc3c(N)n[nH]c3c2)nc(NC)n1` [GSK2376236]: 6.70. In turn, `Fc1ccc(-c2nc[nH]c2-c2ccncc2)cc1` [SB-217360] had a pKd of 6.51. This pKd and that of the compound before are within 0.2 log units of each other. Same read-out and setting: the same measure for `Fc1ccc(-c2nc3n(c2-c2ccncc2)CCS3)cc1` [GI98581]: 6.12; for `Cc1cccc2c(-c3ccncn3)c(-c3ccc(F)cc3)nn12` [GW515532]: 5.60; for `Fc1ccc(-c2nn3cccc(F)c3c2-c2ccncc2)cc1` [GW475620]: 6.51.

As for `Cc1ccc(NC(=O)Nc2ccc(Cl)cc2)cc1-c1ccc(C(=O)Nc2ccncc2)cc1` [GSK1398472], the pKd was 6.37. Turning to `Cl.Cl.Cl.N#Cc1ccc(CCNc2nccc(-c3cccc(CN4CCNCC4)c3)n2)cc1` [GSK2137462], the pKd was 5.07. The same measure, in the same setting: for `Cc1ccc(NC(=O)Nc2ccccc2F)cc1-c1ccc(C(=O)Nc2ccncc2)cc1` [GSK1398477] the value was 6.24; for `Nc1nccc(-c2c(-c3ccc(F)cc3)ncn2C2CCN(Cc3ccccc3)CC2)n1` [SB-219980], 6.89. The same measure, in the same setting: the same measure for `Cc1ccc(NC(=O)Nc2ccccc2)cc1-c1ccc(C(=O)Nc2ccncc2)cc1` [GSK1398471]: 6.27; for `CNc1nc(-c2ccc3c(N)n[nH]c3c2)cc(N2C[C@@H](C(=O)Nc3ccccc3)CC[C@H]2C)n1` [GSK2298859]: 6.30.

The subject of the next assay is CLK1.
On to `Cc1cccc2c(-c3ccncn3)c(-c3ccc(F)cc3)nn12` [GW515532], for which the pKd was < 5.00. `COc1ccc(CSc2nnc(-c3ccc4nccn4c3)o2)cc1C(F)(F)F` gave a pKd of 7.15. `CNCc1ccc2nc(NC(=O)c3ccc(C(C)(C)C)cc3)cn2c1` showed a pKd of 5.12. Consider `COc1ccc(CSc2nnc(-c3ccc4ncsc4c3)o2)cc1C(F)(F)F`, for which the pKd was 6.77.

As to `O=C1NC(=O)C(c2ccc(Cl)cc2)=C1Nc1cccc(Cl)c1` [SB-317651], the pKd was 5.36.

As to `CNc1cc(-c2ccc3c(N)n[nH]c3c2)nc(N)n1` [GSK2224810], the pKd was 6.48.

(Values after paper PMC5540273 (PLoS ONE, 2017).)
